According to the supplement of paper PMC11417369:
The full ranking holds about 25,000 sequences; the median of “ln(normalized median fluorescence intensity)” is about 7.1, and the highest 2% start at about 10. The full list was thinned out, with the highest values kept by preference.

Tested on: PfSIP2 AP2 domain 1 (GST-tagged)
Experiment: gcPBM binding intensity (ln(normalized median fluorescence intensity)); higher = stronger DNA binding
In short: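 Binding intensity is the highest Masliner-normalised natural-log median intensity over replicate spots in either probe orientation. To obtain it, GST-tagged P. falciparum DNA-binding domains made in E. coli were incubated for 1 h on an Agilent 4 × 180k array of primer-extended double-stranded 36-bp intergenic genomic probes plus negative controls. Detection used Alexa488 anti-GST antibody with scanning at 488 nm.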

Row | Sequence | gcPBM binding intensity (ln)
1 | TTATTTTCTTTCTATGCACACGCACGTATTTGCCCA [CACACA_site9104] | 7.91
2 | AAAATTATACACACACGTACATATAAATAGAAATAT [XGTACX_site1753] | 7.12
3 | ATTTTCACCTGAACGGTGCATATTTAATTTTAGGTT | 10.5
4 | ATATATTTTTTTTCTTCACACACATGAATTATATAT [CACACA_site9053] | 7.45
5 | ATCTATCATATTTATGCACACAAAAATAATTAATTC [CACACA_site8837] | 7.35
6 | CAATAGTTCTTATGGGTGCAAACCACATATATATAA [GTGCAC_site9606] | 11.3
7 | AAATAGTTGTTATGGGTGCAAACCACATATATATAA [GTGCAC_site9428] | 11
8 | TTATTTTTATTATAAATTATAAAATATAAATAAATA [GTGCAC_negctrl_site616] | 6.79
9 | GTCAAATTTTTGTGCACACATATATAGTTATTATTA [CACACA_site2241] | 10
10 | ATAAATATTGGGTGCACACACATAATATATATATAT [CACACA_site2272] | 12.2
11 | TATATCTTAATATTTACACACATGCGCACCCATAAA [CACACA_site5349] | 12
12 | TTATATTTATATTTATGTACATATTTTGTGTGAAAA [XGTACX_site2367] | 7.27
13 | ATATTAAAATTTTAATGTACATGCGTATGTAGGAAT [XGTACX_site1673] | 7.39
14 | TTTTTGTAAAATAAACGTACAAAACAATTGTTCATT [XGTACX_site6537] | 6.94
15 | ATAATTATTTAATATATATATATTATTTCGAATGTT [GTGCAC_negctrl_site688] | 7.03
16 | ACATACATATGTAAATGTACAAAATATCCATAGATT [XGTACX_site2782] | 6.81
17 | TTTATTTTTATTTTTGTGCACGGGATTAAATAAAAG [GTGCAC_site9842] | 10.5
18 | TTTTTTTTTTTTCACGTGCACTATACATATAAGTAA | 10.5
19 | CACCCCCACAGACACACACACACACCGATATATATA [CACACA_site8010] | 7.89
20 | TAATAAATGTTATTAGTGCATAATAGATAATATATT | 8.29

Row | Sequence | gcPBM binding intensity (ln)
21 | TCATTGAAAATTGTTGCACACATAATAATTAAATAT [CACACA_site8554] | 7.36
22 | ATATCAATTTTTGGTGGTACGTAGGAAGTTTCAGAA [XGTACX_site6881] | 7.4
23 | TATATATGGGTAACCTTTTTTTTTTTTTTTCGAACA [CACACA_negctrl_site1303] | 6.8
24 | ATATTTTTCAAACATCGTACATTATGAGTTAAAATT [XGTACX_site584] | 7.02
25 | TGTAGTCTGGAGAAACGTACATAGTATCTGGTAGCT [XGTACX_site2538] | 6.84
26 | TATAAATACATACGTACACACAAATATTAAAATATA [CACACA_site5129] | 7.35
27 | CCCCTTAATTAAAGGAGTACTATTTGTGAATAATAT [XGTACX_site4715] | 7.47
28 | AACACATACATATATGCACACATTTTATTCCATTAT [CACACA_site2834] | 8.05
29 | TAAAAGTATTCCTTTTGTACATATAATGAAAACAAT [XGTACX_site2069] | 6.8
30 | TTTAAATACAGACATACACACATACACGCACATATA [CACACA_site6400] | 7.17
31 | CGGCTATTTCTATATACATGCATTTAAAAAAAAAAT [TGCATGCA_site354] | 7.27
32 | AATAAATACTAAATGGTGCAAAATTTTTTAACACTG | 10.7
33 | TCTTTAAAAAAAAAAAAAAAAAATTCCAAATAAATA [TGCATGCA_negctrl_site538] | 6.72
34 | AATACAATAAAATAGTGTACATATATATTATGTATA [XGTACX_site8258] | 6.93
35 | AGGATAACATACAAAAGTACATAAAACTAAAAAAAC [XGTACX_site26] | 7.32
36 | CATGTATTTTATATTACACACTAATATTATATATAT [CACACA_site1508] | 7.51
37 | ACATATAAATATTGTGTGCACACACATAATATATAT | 8.29
38 | AAATATATGTTATATGTGCACTTTTTTTTTTTTTTT [GTGCAC_site9667] | 10.4
39 | ATATAATATGGTATTACACACTGTTAAAAGTATGGC [CACACA_site5190] | 7.03
40 | AAATACTTAACATTGGTGCATATTTGTAAAATTATT [GTGCAC_site9515] | 10.7

Row | Sequence | gcPBM binding intensity (ln)
41 | CATACATTATAAGATACATGCATATATCTGAACATA [TGCATGCA_site797] | 7.02
42 | GGATAAGAGGCATATACACACAATTTAAAAAAATAA [CACACA_site4657] | 7.15
43 | AATATAATATAATGCACACATAAACAAAAAAAAAAT [CACACA_site1304] | 7.53
44 | TATAACTTTTATAGGTGTACCCAATATTATATATAG [XGTACX_site7673] | 6.97
45 | TGAATAATCAATAGTACACACATATAAATATATATA [CACACA_site2813] | 7.28
46 | GAAATTTTTAATGTGGTGCACAGGAAATTTTTTCTT | 11
47 | TATTAAATATATATTACATGCAAAAAAAAAAAACAA [TGCATGCA_site705] | 7.13
48 | TTATATAAAGAATGTACACACAGAAATGCACCCACA [CACACA_site2282] | 12.2
49 | TACATATTTTGTATATATTATTTATTTTATTAGTTT [XGTACX_negctrl_site85] | 6.74
50 | ATGGCATAAATATATGCACACACAAAAAAAAAAAAA [CACACA_site7902] | 7.06
51 | TATATTTATATATTAGTGCACTTTTTGTTAATTTTT | 10.7
52 | ATTTTCTTTCTATGCACACGCACGTATTTGCACCCA [CACACA_site3350] | 11.9
53 | CATTATGTACAAAAAGTGCAATATATATTAACACTG | 8.23
54 | TGTGCCCAAAATTATGCACACACCTAAAATTAATTT [CACACA_site2914] | 7.79
55 | TGATTATTATAATTTAGTACATAATATTTTATATAA [XGTACX_site6125] | 7.07
56 | ATATTAACTATCATAACACACACAGTAGACATATTT [CACACA_site6941] | 6.99
57 | GGTGCACCCATATACACACACAAATACAATGATAAA [CACACA_site1132] | 12.4
58 | TTATACCATATTTATAGTACGTACAAATAAATCAAT [XGTACX_site4975] | 7.3
59 | TTTATATAATTTTTTTGTACATATATATGAATACAT [XGTACX_site2316] | 7.11
